Screening data deposited in PubChem by several laboratories.
GDH-TPI counter-1: GDH-TPI coupling enzyme inhibitors, primary screen, artefact control for M. tuberculosis FBA inhibitor project, biochemical, absorbance, full deck; GDH-TPI coupled enzyme counterscreen, NADH absorbance; inhibition, % at 4.8 µM; 360,000 compounds, 1.2% hits; AID 588335, 2011; in the data active = inhibition above about 30%
Mtb FBA inh: Mtb FBA enzyme inhibitors, primary screen, biochemical, fluorescence, strain H37Rv. purified M. tuberculosis FBA, fluorescence read-out. inhibition, % at 1 µM. 360,000 compounds, 2.3% hits. AID 588726, 2011
Target sequence (P9WQA3 whole entry, looked up): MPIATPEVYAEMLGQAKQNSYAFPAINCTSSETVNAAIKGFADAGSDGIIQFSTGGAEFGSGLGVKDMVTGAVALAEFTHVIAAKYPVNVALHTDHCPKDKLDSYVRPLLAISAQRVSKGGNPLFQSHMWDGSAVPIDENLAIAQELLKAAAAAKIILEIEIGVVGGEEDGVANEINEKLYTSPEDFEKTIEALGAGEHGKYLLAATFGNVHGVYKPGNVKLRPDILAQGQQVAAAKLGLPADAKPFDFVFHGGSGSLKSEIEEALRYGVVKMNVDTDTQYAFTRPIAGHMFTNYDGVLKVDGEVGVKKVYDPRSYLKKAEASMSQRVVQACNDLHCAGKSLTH
3CLpro inhibitor: SARS-CoV 3CLpro protease inhibitors, primary screen, biochemical, quenched FRET | recombinant SARS-CoV 3CLpro, quenched FRET peptide cleavage | inhibition, % at 6 µM | 290,000 compounds, 0.14% hits | AID 1706, 2009; in the data active = inhibition above about 12%
Mtb BioA inh: M. tuberculosis BioA enzyme inhibitors, primary screen, biochemical, plate reader, single point, HTS; inhibition, % at 9.99 µM; purified M. tuberculosis BioA enzyme; 7,8-diaminopelargonic acid synthase BioA (Mycobacterium tuberculosis); 360,000 compounds, 0.096% hits; in the data active = inhibition above about 40%
FadD28 FP inh: inhibitors of FadD28 bisubstrate probe binding, primary screen, biochemical, fluorescence polarization, single point; Mycobacterium tuberculosis FadD28 fatty-acid-AMP ligase; inhibition, % at 12.5 µM; 360,000 compounds, 0.22% hits; AID 588549, 2011; in the data active = inhibition above about 8.5%, passing the limit was not always enough
Mtb FBA confirm: M. tuberculosis aldolase blockers, biochemical, fluorescence, strain H37Rv, confirmation; shares compounds with Mtb FBA inh; purified M. tuberculosis FBA, fluorescence read-out; inhibition, % at 1 µM; 5,600 compounds, 78% hits; AID 651616, 2012
GDH-TPI counter-2: GDH-TPI coupling enzyme inhibitors, artefact control for M. tuberculosis FBA inhibitor project, biochemical, fluorescence, high throughput. shares compounds with Mtb FBA inh. GDH-TPI coupled enzyme counterscreen. inhibition, % at 1 µM. 5,600 compounds, 81% hits; in the data active = inhibition above about 10%
GDH-TPI DR: GDH-TPI coupling enzyme inhibitors, dose response, artefact control for M. tuberculosis FBA inhibitor project, biochemical, fluorescence, IC50; shares compounds with Mtb FBA inh; GDH-TPI coupled enzyme assay, artifact counterscreen; IC50, µM; 170 compounds, 79% hits; call rule not given here
Large screens that a line does not name were inactive (follow-up assays come after a bar, where shown); ! = repeats disagree. Shown are actives, neighbours in structure and some others; about 3.1% of the full set was active somewhere. Rule as the data show it, unless noted: active = inhibition above about 27%; inactive = the rest.

Cc1ccc(/C=N/N=C/c2ccc(C)s2)s1	none (no result: Mtb BioA inh)
COC(=O)Cc1c(C)c2ccc(OC(=O)c3ccccc3)cc2oc1=O	Mtb FBA inh 78.6 | Mtb FBA confirm 98.7 | GDH-TPI counter-2 90.4
N#Cc1nc(-c2ccc(F)cc2)oc1NCc1ccco1	Mtb FBA inh 71 (no result: Mtb BioA inh) | Mtb FBA confirm 107 | GDH-TPI counter-2 73
CC1CCC(N2CCN(S(C)(=O)=O)CC2)CC1 (configuration not stated)	Mtb FBA inh 56 | Mtb FBA confirm 110 | GDH-TPI counter-2 102
C[C@@H]1CN([C@@H](C)CO)C(=O)c2cc(-c3cccc(F)c3)cnc2O[C@H]1CN(C)C(=O)C1CCCCC1	none (no result: GDH-TPI counter-1, Mtb FBA inh, 3CLpro inhibitor, FadD28 FP inh)
CNC(=O)COC(=O)c1cc2c(C)nn(-c3ccc(F)cc3)c2s1	none
CCCN(CCC)CCCNC(=O)c1cc2c(-c3ccc(OC)c(OC)c3)nn(C)c2s1	none
COc1cccc(NC(=O)Nc2ccncc2)c1	none (no result: Mtb BioA inh)
O=C(O)c1ccc2nc(-c3ccccc3)sc2c1	none
COC(=O)c1ccc(C(=O)OC)c(=O)[nH]1	Mtb FBA inh 62 | Mtb FBA confirm inactive | GDH-TPI counter-2 inactive
FC(F)(F)c1cccc(-c2nc3nc(Cl)c(Cl)nc3[nH]2)c1	GDH-TPI counter-1 36, Mtb FBA inh 31 | Mtb FBA confirm 35 | GDH-TPI counter-2 42
CCCc1cc(CCC)n2nc(N)nc2n1	Mtb FBA inh 32 (no result: 3CLpro inhibitor, Mtb BioA inh) | Mtb FBA confirm active | GDH-TPI counter-2 179
C[C@@H]1CN([C@@H](C)CO)C(=O)c2cc(-c3ccc(F)cc3)cnc2O[C@H]1CN(C)C(=O)C1CCC1	none (no result: GDH-TPI counter-1, Mtb FBA inh, 3CLpro inhibitor, FadD28 FP inh)
O=C(Cc1ccccc1)Nc1ccc(-c2nnc(-c3ccco3)o2)cc1	Mtb FBA inh 51 | Mtb FBA confirm active | GDH-TPI counter-2 151
COc1ccc(-n2c(N)c(C(=O)NCc3ccco3)c3nc4ccccc4nc32)c(OC)c1	Mtb FBA inh 60 | Mtb FBA confirm inactive | GDH-TPI counter-2 inactive
CSc1ccc(/C=C/C(=O)OCC(=O)NCC2CCCO2)cc1 (configuration not stated)	Mtb FBA inh 45 (no result: 3CLpro inhibitor) | Mtb FBA confirm 53 | GDH-TPI counter-2 49
C(=C\c1nccc2c1[nH]c1ccccc12)/c1ccccc1	Mtb FBA inh 91 (no result: Mtb BioA inh) | Mtb FBA confirm inactive | GDH-TPI counter-2 inactive | GDH-TPI DR 1.1
CC(C)c1cc(C(C)C)n2nc(N)nc2n1	none
CO[C@H]1CN(C)C(=O)c2cc(NC(=O)c3ccccc3)ccc2OC[C@H](C)N(C(=O)C2CC2)C[C@@H]1C	none (no result: GDH-TPI counter-1, Mtb FBA inh, 3CLpro inhibitor, FadD28 FP inh)
Cc1noc(C)c1NC(=O)Nc1cccc2c1O[C@@H](CN(C)C(=O)Nc1ccccc1)[C@@H](C)CN([C@H](C)CO)C2=O	none (no result: GDH-TPI counter-1, Mtb FBA inh, 3CLpro inhibitor, FadD28 FP inh)
CCC(=O)N1C[C@@H](C)[C@@H](OC)CN(C)C(=O)c2ccc(NC(=O)c3cnccn3)cc2OC[C@@H]1C	none (no result: GDH-TPI counter-1, Mtb FBA inh, 3CLpro inhibitor, FadD28 FP inh)
CN1C(=O)c2cc(NS(C)(=O)=O)ccc2OC[C@@H]2O[C@H](CC(=O)NC3CCCCC3)CC[C@H]21	none (no result: GDH-TPI counter-1, Mtb FBA inh, 3CLpro inhibitor, FadD28 FP inh)
Clc1ccc(N2N=C(c3cccs3)CC2c2ccco2)cc1 (configuration not stated)	Mtb FBA inh 81 (no result: Mtb BioA inh) | Mtb FBA confirm 82 | GDH-TPI counter-2 55
COc1ccc2sc(C)cc(=O)c2c1	Mtb FBA inh 106.6 (no result: 3CLpro inhibitor) | Mtb FBA confirm 87.9 | GDH-TPI counter-2 51.6
O=C(NCc1ccco1)c1ccc2c(c1)N(Cc1ccc(Cl)cc1)CCS2	none
C[C@H]1CCCCO[C@H](CN(C)C(=O)Nc2cccc3ccccc23)[C@@H](C)CN([C@@H](C)CO)C(=O)c2cc(NC(=O)c3ccncc3)ccc2O1	none (no result: GDH-TPI counter-1, Mtb FBA inh, 3CLpro inhibitor, FadD28 FP inh)
CC(C)NC(=O)N(C)C[C@@H]1Oc2c(NS(=O)(=O)c3cn(C)cn3)cccc2C(=O)N([C@H](C)CO)C[C@@H]1C	none (no result: GDH-TPI counter-1, Mtb FBA inh, 3CLpro inhibitor, FadD28 FP inh)
CCCNC(=O)C[C@@H]1CC[C@H]2[C@@H](COC[C@@H](O)CN2C(=O)c2ccccn2)O1	none (no result: GDH-TPI counter-1, Mtb FBA inh, 3CLpro inhibitor, FadD28 FP inh)
Cc1ccc(C2N=C(N)Nc3nc4ccccc4n32)cc1 (configuration not stated)	none
Cc1ccc(/C=C\c2nccc3c2[nH]c2ccccc23)cc1	Mtb FBA inh 86 | Mtb FBA confirm 174 | GDH-TPI counter-2 135
CC1CCCCN1Cc1c(O)ccc2c(=O)c(-c3ccc(Cl)cc3Cl)coc12 (configuration not stated)	Mtb FBA inh 61.7 | Mtb FBA confirm active | GDH-TPI counter-2 active
CCOC(=O)c1cc2c(s1)-c1ccccc1CC2	Mtb FBA inh 49.1 | Mtb FBA confirm inactive | GDH-TPI counter-2 inactive
C[C@@H]1CN([C@@H](C)CO)C(=O)c2cccc(NC(=O)NC3CCCCC3)c2O[C@H]1CN(C)Cc1ccc(C(=O)O)cc1	none (no result: GDH-TPI counter-1, Mtb FBA inh, 3CLpro inhibitor, FadD28 FP inh)
Cc1cccc(-c2nc(C#N)c(NCc3ccco3)o2)c1	Mtb FBA inh 48 | Mtb FBA confirm 165 | GDH-TPI counter-2 135
CC(C)NCC(O)Cn1c2c(c3ccccc31)CCc1c-2cnn1-c1ccccc1 (configuration not stated)	Mtb FBA inh 32.8 | Mtb FBA confirm inactive | GDH-TPI counter-2 inactive
CCCCn1c(N)c(C(=O)NCc2cccs2)c2nc3ccccc3nc21	Mtb FBA inh 33 | Mtb FBA confirm 166 | GDH-TPI counter-2 142
CC(=O)Nc1ccc(S(=O)(=O)NC(C)c2ccccc2)cc1 (configuration not stated)	Mtb FBA inh 31 | Mtb FBA confirm 123 | GDH-TPI counter-2 95
CC1=CC(c2ccccc2)n2ncnc2N1 (configuration not stated)	none (no result: 3CLpro inhibitor)
COc1ccc(OC)c(/C=N\NC(=O)c2ccc(-c3ccccc3)cc2)c1	none
COc1ccc(/C=N/n2c(=O)[nH]c3c([nH]c4ccc(C)cc43)c2=O)cc1CN1CCOCC1	Mtb FBA inh 93 (no result: Mtb BioA inh) | Mtb FBA confirm 127 | GDH-TPI counter-2 101
CCCCc1cc(=O)oc2cc(C)cc(OCC(=O)N3CCC(C(=O)O)(c4ccccc4)CC3)c12	Mtb FBA inh 62.4 | Mtb FBA confirm 51.8 | GDH-TPI counter-2 34.1
Cc1ccc(-c2nc(C#N)c(NCc3ccco3)o2)cc1	Mtb FBA inh 92 | Mtb FBA confirm 54 | GDH-TPI counter-2 41
